Only some compounds are listed: those with a hit (about 19% of all), similar ones and a draw of the others.
TDP1 cell noCPT: qHTS for Inhibitors of human tyrosyl-DNA phosphodiesterase 1 (TDP1): qHTS in cells in absence of CPT | AID 686978, 2013 | Potency, µM (series often up to 46.2 µM), without a hit: top-dose activity change, negative = growth inhibition, hits mostly inhibitors | 420,000 compounds, 15% hits | DT40 Tdp1-/- hTDP1 cells, no CPT, ATP luminescence, 48 h; further: nearly all actives have a fitted effect of over 55% in size
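Luminescent ATP content (CellTiter-Glo) served as the growth readout. Knockout chicken DT40 cells expressing human TDP1 were exposed to compounds without camptothecin for a minimum 48 hr at 37 °C.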
Gal4-VP16 FLuc: Gal4-VP16 reporter inhibition counter-screen; Drosophila S2 Gal4-VP16 UAS-luciferase, luminescence, 20 h; Potency, µM (top dose mostly 53.6 µM), for inactives: at the top dose activity, negative = inhibition, usual class: inhibitors; 310,000 compounds, 3.5% hits;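 further: Gal4-VP16 expression switched on by copper sulfate through the metallothionein promoter; nearly all actives have a fitted effect of over 50% in size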
DT40 TDP1 CPT: growth inhibition of DT40 Tdp1-/-;hTDP1 cells with camptothecin (screen for TDP1 inhibitors). AID 686979. Potency, µM (series often up to 46.2 µM), inactives show at the highest dose activity change, negative = growth inhibition, hits mostly inhibitors. 420,000 compounds, 12% hits. chicken DT40 Tdp1-/-;hTDP1 cells + 20 nM CPT, ATP luminescence, 48 h; further: nearly all actives have a fitted effect of over 55% in size
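Chicken DT40 Tdp1-/- cells complemented with human TDP1, 400 cells/well, exposed to compounds plus 20 nM camptothecin for at least 48 h at 37 C; viability read as ATP content by CellTiter-Glo luminescence.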
TDP1 block: blocks human tyrosyl-DNA phosphodiesterase 1; Potency, µM (doses to about 130 µM), for the others: at the highest dose activity change, negative = inhibition, actives largely listed as inhibitors; 350,000 compounds, 0.28% hits; AID 485290; recombinant TDP1, AlphaScreen DNA substrate cleavage; Q9NUW8; further: nearly all actives have a fitted effect of over 40% in size
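Steps: enzyme plus compound, 15 min RT; add biotin/phosphotyrosine-FITC oligonucleotide (15 nM final), react 5 min; add donor/acceptor beads (10 ug/ml final), 10 min; read AlphaScreen. Tdp1 at 1 nM final.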
RORgamma inh: blocks mouse ROR gamma transcriptional activity; 310,000 compounds, 5.4% hits; P51450; Potency, µM (series often up to 53.6 µM), without a hit: at the highest dose activity change, negative = inhibition, hits mostly inhibitors; Drosophila S2 Gal4-RORgamma UAS-luciferase reporter, 20 h; further: nearly all actives have a fitted effect of over 60% in size
Target sequence (P51450 whole entry, looked up, the tested form may be a part): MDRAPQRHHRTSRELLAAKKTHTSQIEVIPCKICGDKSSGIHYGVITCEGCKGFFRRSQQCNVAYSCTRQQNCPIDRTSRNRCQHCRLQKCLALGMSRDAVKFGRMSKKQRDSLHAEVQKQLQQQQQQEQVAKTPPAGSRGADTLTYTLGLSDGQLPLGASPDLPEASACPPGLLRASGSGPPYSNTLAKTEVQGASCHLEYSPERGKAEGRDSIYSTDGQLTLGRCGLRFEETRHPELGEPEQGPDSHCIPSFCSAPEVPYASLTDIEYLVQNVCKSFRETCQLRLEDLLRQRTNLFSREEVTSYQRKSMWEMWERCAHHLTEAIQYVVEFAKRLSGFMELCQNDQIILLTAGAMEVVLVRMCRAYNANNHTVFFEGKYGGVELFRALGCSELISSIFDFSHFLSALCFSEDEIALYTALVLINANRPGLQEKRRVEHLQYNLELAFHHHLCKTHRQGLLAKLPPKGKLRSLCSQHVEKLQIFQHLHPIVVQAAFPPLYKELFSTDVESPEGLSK
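Luminescence from a UAS-regulated Photinus luciferase reporter in stably transfected Drosophila Schneider cells is measured; decreased signal marks ROR gamma inhibition. Fusion expression is induced by 700 uM copper sulfate for 20 hr.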
Active calls of the source: *; ? = inconclusive; . = no result given; [ ] = remark or other dose. The call rests on the fitted dose curve; in most records, active means well fitted curve in the direction sought with a large enough effect; inconclusive means small, poorly fitted or top-dose-only effect, or another doubt; inactive means no such curve, though single readings can be large; an effect the other way counts as inactive or inconclusive. On the % scale 0 is the no-effect control and ±100 the full control effect; potency means the concentration at half of the fitted maximal effect.

SMILES	TDP1 cell noCPT	Gal4-VP16 FLuc	DT40 TDP1 CPT	TDP1 block	RORgamma inh
Cc1ccc(NC2CCCN(C(=O)c3cn4cccc(C)c4n3)C2)cc1C (centres undefined)	3%	-2%	2%	5%	-13%
CC1=C(C(=O)Nc2ccc(C)cc2C)C(c2cccs2)n2nc(SCc3ccccc3Cl)nc2N1 (centres undefined)	6.5µM*	.	10µM*	6%	.
OCCN1CCN(c2nc(-c3ccccc3)c3cc(Br)ccc3n2)CC1	9.2µM*	?	?	.	?
CCOc1cc(C#N)c(NC(=O)c2ccc(OC)c(S(=O)(=O)N3CCCCC3)c2)cc1OCC	?	.	?	1%	.
CCC(=N\NC(=O)COc1ccccc1OC)/C(CC)=N/NC(=O)COc1ccccc1OC	-25%	.	-12%	-1%	.
CC1CCCC(C)N1C(=O)Cn1c(SCC(=O)NCc2ccc3c(c2)OCO3)nc2ccccc21 (centres undefined)	-9%	-1%	?	2%	32%
COc1ccccc1NC(=O)COC(=O)COc1cccc2c1OC(C)(C)C2	-14%	.	-11%	.	.
O=C(O)C(Cc1c[nH]c2ccccc12)N1C(=O)C2C3c4ccccc4C(c4ccccc43)C2C1=O (centres undefined)	-18%	-14%[10 µM]	-1%	-3%	3%
O=C(Nc1ccc(N2CCOCC2)cc1)c1ccc(Cl)c(S(=O)(=O)N2CCCC2)c1	21µM*	.	?	2%	.
COc1ccc2[nH]cc(CCNc3ccnc(-c4ccoc4)n3)c2c1	?	5%	?	.	27%
CNc1nc(NCCOc2ccccc2)c2sccc2n1	21µM*	.	18µM*	.	.
COc1cc(OC)cc(C2=Cc3ccccc3C(CC(=O)c3ccco3)N2c2ccc(-c3cccnc3)cc2)c1 (centres undefined)	18µM*	.	?	.	.
Cc1ccccc1-c1cc(N2CCN(C)CC2)ncn1	6%	-11%	6%	.	25%
S=C(NCc1cccnc1)Nc1ccc(Oc2ccccc2)cc1	?	?	?	0%	?
CCn1c(COc2ccc(=O)n(-c3ccccc3)n2)nnc1SC	3%	-9%	11%	0%	-5%
COc1ccc(-c2nc(NC(=O)C3CC(=O)N(c4ccc5c(c4)OCCO5)C3)sc2C)cc1 (centres undefined)	6.3µM*	?	6.3µM*	3%	?
CCCc1nc2c([nH]1)c(=O)n(C)c(=O)n2C	?	1%	-9%	-3%	2%
CC[N+](C)(CC)CC(=O)OCC1C(C)C=C(C)CC1C (centres undefined)	8.2µM*	0%	?	.	3%
COc1ccc(C2Nc3cc(OC)ccc3-n3cccc32)cc1 (centres undefined)	23µM*	2%	23µM*	.	-43%
Cc1cccc(-n2ncc3c2CCCC3NC(=O)CCc2cccnc2)c1C (centres undefined)	?	?	?	1%	23%
CCOc1ccccc1NC(=O)CN1c2ccccc2S(=O)(=O)c2ccccc21	?	.	26µM*	1%	.
Cc1cc(OCC(=O)NCc2cccnc2)c2c(C)c(C)c(=O)oc2c1	-2%	0%	0%	0%	-17%
Cc1ccc(CS(=O)(=O)c2ncc(Cl)c(C(=O)Nc3ccc(OC(F)F)cc3)n2)cc1	3.7µM*	?	3.7µM*	3%	-96%
C=CCn1c(SCC(=O)NC2CCCC2)nnc1-c1ccccn1	?	-4%	-12%	1%	5.6µM*
Cc1ccc(Nc2ccc(N3CCN(C(=O)c4ccc([N+](=O)[O-])cc4Cl)CC3)nn2)cc1	18µM*	.	21µM*	8%	.
O=C(NCCc1ccc(Cl)cc1)c1ccc(CSCc2ccccc2Cl)o1	16µM*	.	15µM*	3%	.
COc1ccc(N(CC(=O)NCc2cccs2)S(=O)(=O)c2ccc(F)cc2)cc1	7%	.	-6%	0%	.
COc1ccc(/C=C/CN2CCC(CO)(Cc3ccccc3Cl)CC2)cc1	15µM*	-14%	?	4%	-3%

Bioassay records as filed in PubChem.
